Measurements from PubChem BioAssay (NCI).
Compounds without any hit were thinned out: in the full panel of roughly 83,000, 20% have a hit.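 A percent growth of 40 corresponds to 60% growth inhibition; 0 means no net growth; -100 means all cells died. Active threshold: below 10.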 Values without a mark were called inactive. Activity calls are given as the source filed them.

Tests used:
Assay in all cases: NCI-60 one-dose screen, 48 h (100 = growth as untreated, 0 = no growth, -100 = all killed)
Conditions in all cases: 10 µM unless noted
HCT-15 colon = system: HCT-15 colon
HT29 colon = system: HT29 colon
SNB-75 CNS = system: SNB-75 CNS
SNB-19 CNS = system: SNB-19 CNS
U251 CNS = system: U251 CNS
PC-3 prostate = system: PC-3 prostate
SK-MEL-5 melanoma = system: SK-MEL-5 melanoma
UACC-62 melanoma = system: UACC-62 melanoma
LOX IMVI melanoma = system: LOX IMVI melanoma
SK-MEL-28 melanoma = system: SK-MEL-28 melanoma

| SMILES | growth (HCT-15 colon) | growth (HT29 colon) | growth (SNB-75 CNS) | growth (SNB-19 CNS) | growth (U251 CNS) | growth (PC-3 prostate) | growth (SK-MEL-5 melanoma) | growth (UACC-62 melanoma) | growth (LOX IMVI melanoma) | growth (SK-MEL-28 melanoma) |
| --- | --- | --- | --- | --- | --- | --- | --- | --- | --- | --- |
| C/C(=N\O)C(=O)NCCCCCC(=O)Nc1ccccc1 | 101% | 104% | 88.2% | 99.3% | 98.6% | 104% | 91.7% | 94.3% | 89.7% | 114% |
| CC/C=C1/C(=O)C=C[C@@H]1C/C=C\CCCC(=O)OC | 21.2% | 24.8% | 91.5% | 62.9% | 47.8% | 57% | 9.82% (active) | 16.6% | -63.9% (active) | 89.5% |
| CC(C)c1ccc(C(=O)Nc2sc3cc(O)ccc3c2C#N)cc1 | 18.9% | 57.8% | 22.6% | 36% | 29.2% | 58.6% | 22.3% | 18% | 25.4% | 52.4% |
| COc1ccc(OC)c(-c2cn3nc(-c4c[nH]c5ccc(Br)cc45)sc3n2)c1 | 24.6% | 10% | 45% | 75.4% | 36.9% | 40.9% | 75.3% | 50.1% | -50.5% (active) | 59.5% |
| O=S(=O)(c1ccccc1)N1CCCN(c2nc(-c3ccccc3)nc3nc(-c4ccccc4)oc23)CC1 | 109% | 109% | 88.5% | 101% | 107% | 105% | 103% | 102% | 99.9% | 110% |
| N/C(=N\c1nc2ccccc2s1)NC(=NC1CCCCC1)NC1CCCCC1 | 1.34% (active) | 6.19% (active) | 23.1% | 4.28% (active) | -56.2% (active) | 24.2% | -74.8% (active) | 52.8% | -100% (active) | -73.8% (active) |
| N#Cc1c(NC(=O)c2cccs2)[n+]([O-])c2ccc(Cl)cc2[n+]1[O-] | 111% | 107% | 91.7% | 103% | 99% | 96% | 37.7% | 82.2% | 94.8% | 106% |
| C=C1C(=O)O[C@H]2[C@H]1CC/C(COC(=O)c1cc3cc(F)ccc3[nH]1)=C\CC[C@@]1(C)O[C@@H]21 | -59.8% (active) | -53.6% (active) | -35.3% (active) | -10.2% (active) | -86% (active) | -75.2% (active) | -94.5% (active) | -71.9% (active) | -87.2% (active) | -77.4% (active) |
| COc1ccc(-c2ccc(-c3ccc(C(=N)N)cn3)s2)cc1 | 19.9% | 16.1% | 105% | 88.6% | 15.3% | 65.5% | 85% | 101% | 55% | 109% |
| CC1=CCC[C@@H]2C1(C)CC[C@H](C)[C@@]2(C)CC1=CC(=O)C(SC(C)(C)C)=CC1=O (stereo not given in full) | 86.4% | 77% | 77.4% | 94.5% | 85% | 56.1% | 78.4% | 67.1% | 74.6% | 94.2% |
| C=CCN=C(N)SCCCCCCSC(N)=NCC=C | 96.4% | 73.2% | 98.8% | 102% | 87.4% | 68.5% | 101% | 87.5% | 93.1% | 103% |
| Cc1ccc(/C=C2\CN(C(=O)C(Cl)Cl)C/C(=C\c3ccc(C)cc3)C2=O)cc1 | -39.2% (active) | -5.72% (active) | -30.2% (active) | -53.7% (active) | -94.9% (active) | -49.3% (active) | -81.8% (active) | -67.2% (active) | -92.2% (active) | -56.1% (active) |
| CC(C)=CC(=O)N[C@@H]1CC2CCC3C(CC[C@@]4(C)C3CC[C@@H]4C(C)N(C)C)[C@@]2(C)C[C@@H]1O (stereo not given in full) | 2.93% (active) | -4.96% (active) | 56.1% | 86.3% | 56.7% | 44.6% | 10.1% | 44.6% | 1.62% (active) | -28% (active) |
| CC1COCC(C)N1C1=C(Cl)C(=O)c2ccccc2C1=O (stereo not given) | 36.6% | 89.7% | 120% | 96.4% | 45.6% | 47.2% | 66.5% | 76.6% | 7.84% (active) | 87% |
| CN1C(=O)/C(=C/c2ccc(C(=O)Nc3ncc(Cc4ccc(F)cc4)s3)cc2)SC1=S | 22.4% | 29.5% | 40.3% | 60.5% | 65.2% | 52.4% | 17.6% | 9.34% (active) | 15.4% | 58% |
| C[C@H]1[C@H](C)CC[C@]2(C(=O)O)CC[C@]3(C)C(=CC[C@@H]4[C@@]5(C)C[C@@H](Cc6cn([C@@H]7O[C@H](CO)[C@@H](O)[C@H](O)[C@H]7O)nn6)[C@H](O)C(C)(C)[C@@H]5CC[C@]43C)[C@H]12 | 102% | 98.4% | 88% | 98.8% | 92.9% | 89.8% | 94.2% | 98.4% | 99% | 101% |
| Cc1ccccc1OCC(O)COc1ccccc1C | 79.1% | 103% | 112% | 94.9% | 86.1% | 94.8% | 93.6% | 81.9% | 97.6% | 101% |
| O=C1OCC2=C1C(c1cccc(C(F)(F)F)c1)c1cc3c(cc1N2CCO)OCO3 (stereo not given) | 25.2% | 6.68% (active) | 19% | 30.1% | 21% | 25.9% | 20% | 48.4% | 40.6% | 57.3% |
| O=C1NC(=O)c2c1c1c3ccccc3[nH]c1c1oc3ccc(F)cc3c21 | 55.1% | 81.9% | 41.3% | 89.4% | 83.4% | 45% | 53% | 46.1% | 66% | 90.6% |
| O=C1CC2C=CCN2C=C1NC(=O)C1CCCCC1 (stereo not given) | 98% | 97.7% | 87.3% | 111% | 97.9% | 94.8% | 102% | 108% | 96.9% | 107% |
| COc1ccc(C2=NN(C(C)=O)C(c3ccc(Oc4ccnc5cc(Cl)ccc45)c(OC)c3)C2)cc1 (stereo not given) | 90.6% | 15.1% | 16.1% | 73.1% | 45.7% | 56% | 65.8% | 54.7% | 53.2% | 35.8% |
| O=C(O)CCCc1cnc2c3sccc3nc(SCc3c(Cl)cccc3Cl)n12 | 36.9% | 15.6% | 16% | 41% | 29.5% | 50.7% | 52.9% | 21.2% | 39.9% | 75.3% |
| C#Cc1cccc(Nc2nc3ccc([N+](=O)[O-])cc3nc2Nc2cccc(C#C)c2)c1 | -69.4% (active) | -75.9% (active) | -91.9% (active) | -19.2% (active) | -91.1% (active) | -41.9% (active) | -88.9% (active) | -39.3% (active) | -93.2% (active) | -69.4% (active) |
| O=C(CN1CCN(c2cc3c(cc2F)c(=O)c(C(=O)O)cn3C2CC2)CC1)N/N=C/c1ccncc1 | 97.5% | 97.8% | 89.1% | 92.8% | 98.8% | 91.7% | 96.9% | 95.7% | 99.8% | 106% |
